A selection: hits, their analogues and other compounds. The true share with any hit is near 4.8%.
ssDAF-12 act: S. stercoralis DAF-12 nuclear receptor activators, primary screen, cell-based, luminescence, HEK293, GRIP1 co-expression, lit1-tk-luc; actives 1% (n = 370,000); Nuclear hormone receptor DAF-12 (Strongyloides stercoralis); activation, % at 6.8 µM; HEK293 ssDAF-12/GRIP1 lit1-tk-luc reporter; % of 3 µM dafachronic acid response;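 active = activation above the mean over all tested compounds plus 3 SD, cut at about 0.9% in these data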;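 note: 0% = DMSO-only wells and 100% = 3 µM delta7-dafachronic acid wells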
DAX1 inh-1: DAX1 (NR0B1) inhibitors on StAR promoter, primary screen, cell-based, luminescence, SF-1 (NR5A1), full-length DAX-1 | actives 1.1% (n = 370,000) | HEK293T StAR-luciferase reporter, SF-1/DAX-1 repression relief | inhibition, % at 6.8 µM | AID 652010, 2013;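 active = inhibition above the mean over all tested compounds plus 3 SD, cut at about 3.6% in these data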;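 note: 0% = DAX-1 cells with DMSO and 100% = cells lacking DAX-1 with DMSO; higher inhibition means more luminescence from relief of DAX-1 repression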
hcDAF12 agonist: H. contortus DAF-12 nuclear receptor activators, primary screen, cell-based, luminescence, HEK293, lit1-tk-luc reporter; HEK293 hcDAF-12 lit1-tk-luc reporter; 0% DMSO, 100% Δ7-dafachronic acid; activation, % at 6.8 µM; actives 1.4% (n = 370,000);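 active = activation above the mean of all tested compounds plus 3 SD, cut at about 5.5% in these data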;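 note: 100% = response to 3 µM Δ7-dafachronic acid high control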
DAX1 inh-2: DAX1 (NR0B1) inhibitors, primary screen, cell-based, HEK293, Gal4-DAX1, luciferase luminescence; actives 0.99% (n = 340,000); HEK293 Gal4-DAX1 luciferase reporter; inhibition, % at 6.75 µM; AID 504766, 2011;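 active = inhibition above the mean over all tested compounds plus 3 SD, cut at about 4.2% in these data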;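 note: 0% = DAX1-transfected cells with DMSO and 100% = empty-vector control cells with DMSO; inhibition shows as a rise in luminescence from relieved DAX1 repression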
Target sequence (P51843 207-470 limits assumed): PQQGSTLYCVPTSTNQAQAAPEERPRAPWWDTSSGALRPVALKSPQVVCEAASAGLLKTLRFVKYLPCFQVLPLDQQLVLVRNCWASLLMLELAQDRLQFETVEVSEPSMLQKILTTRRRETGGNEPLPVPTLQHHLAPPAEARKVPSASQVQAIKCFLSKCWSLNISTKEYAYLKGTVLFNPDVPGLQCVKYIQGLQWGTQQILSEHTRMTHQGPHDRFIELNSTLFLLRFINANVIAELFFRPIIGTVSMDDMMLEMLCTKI
SMARCA2 act: SMARCA2 (BRM) function activators, primary screen, cell-based, luminescence, high throughput; MG213 cells, MMTV-luciferase reporter, dexamethasone, overnight; activation, % at 9.1 µM; actives 1% (n = 370,000); in the data active = activation above about 7.8%;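 note: 0% = vehicle wells and 100% = reference activator wells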
hgDAF-12 ag: H. glycines DAF-12 receptor agonists, primary screen, cell-based, luminescence, HEK293, GAL4 fusion, UAS-luciferase | activation, % at 6.8 µM | actives 1.8% (n = 370,000) | HEK293 GAL4-hgDAF12 UAS-luciferase reporter, agonist luminescence; normalized to butyrate control | AID 687014, 2013;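 active = activation above a cutoff set at the mean of all screened compounds plus 3 SD, cut at about 10% in these data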;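 note: 0% = DMSO wells and 100% = sodium butyrate wells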
Starred values were filed as active, the others as inactive; · = no result given.

SMILES | ssDAF-12 act | DAX1 inh-1 | hcDAF12 agonist | DAX1 inh-2 | SMARCA2 act | hgDAF-12 ag
COCCN(C(=O)CCC(=O)Nc1cc(C)on1)C(C(=O)NC(C)(C)C)c1cccc(OC)c1OC (stereo not drawn) | -1.2 | 0.2 | 0.2 | 3.0 | -4.7 | -1.0
O=C(CSc1ccc2nnc(CCNC(=O)c3ccccc3)n2n1)NCc1ccco1 | -0.5 | 3.9* | -0.9 | 0.1 | -2.2 | -0.9
COc1n[nH]c(C(=O)Nc2cc(Cl)ccc2Cl)c1[N+](=O)[O-] | 0.5 | 0.3 | 1.0 | -0.7 | 1.8 | -1.8
O=C1COc2ccc(OCc3ccc(F)cc3)cc21 | 0.5 | 1.3 | 4.9 | 1.1 | 4.8 | 12.2*
CCCCNc1nc2cccnc2s1 | -0.9 | 0.4 | 0.1 | 6.3* | -0.8 | 4.7
Cc1cccc(C)c1N1CCN(CCn2c(=S)[nH]c3ccccc3c2=O)CC1 | -1.4 | 0.4 | -1.4 | 4.2* | -0.2 | -1.4
CCOc1ccc(C(=O)OCC(=O)NC2CCCC2)cc1OCC | -0.8 | -0.6 | -0.7 | 0.5 | 0.2 | -1.8
COc1ccc(N2CCN(C(CNC(=O)C(C)(C)C)c3cccnc3)CC2)cc1 (stereo not drawn) | 0.5 | -0.3 | -1.1 | 0.7 | 7.8* | 0.3
COc1cc(C#N)ccc1OC(=O)c1cccc(S(=O)(=O)N2CCN(C)CC2)c1 | -1.4 | 3.5 | 0.5 | 0.4 | 0.7 | -0.2
O=C(N/N=C/c1cccs1)c1n[nH]c2c1CCCC2 | -0.4 | 0.0 | 5.9* | -5.8 | -0.2 | 8.9
Nc1nc(SCC(=O)Nc2ccc(OCc3ccccc3)cc2)n[nH]1 | -0.6 | -0.2 | 0.0 | 5.2* | -1.3 | 6.6
C(=NOCc1ccccc1)c1ccncc1 | -1.1 | 0.8 | 1.5 | 0.6 | -3.0 | 4.3
CCN(c1ccccc1)S(=O)(=O)c1ccc(C(=O)Nc2nnc(C3CC3)o2)cc1 | -0.7 | -1.7 | -0.6 | -1.7 | -4.1 | -1.2
COc1ccc(-c2cc3ccccc3oc2=O)cc1 | 0.2 | 1.7 | 4.9 | 1.7 | 2.1 | 12.7*
Cc1ccc(-c2nc3ccccc3s2)cc1NC(=O)c1cc(-n2cnnc2)ccc1Cl | -0.8 | 1.8 | 5.2 | -0.1 | 7.2 | 10.5*
O=C(C1CC(=O)N(C2CCCCC2)C1)N1CCc2ccccc21 (stereo not drawn) | 0.5 | -0.1 | 6.2* | 0.0 | 1.4 | -0.2
Cc1cc(NC(=O)C(C)Sc2nc(-c3cccs3)nc3ccccc23)no1 (stereo not drawn) | -1.0 | 2.2 | -1.6 | 4.5* | 0.5 | 1.1
NC(=O)c1cnc(Cc2c[nH]c3ccccc23)c(I)c1 | 0.9* | -0.6 | 2.0 | · | -1.8 | -0.6
Cn1c(=O)cc(NCc2ccccc2)[nH]c1=O | -0.9 | -0.1 | -1.5 | 0.6 | -3.7 | -0.5
O=c1c2ccccc2nc2sc(Nc3cccc(Cl)c3)nn12 | -0.1 | 0.2 | 2.4 | 0.1 | 1.8 | 1.2
COc1ccc(/C=N/N(C(C)=O)c2nc(-c3ccc(C)cc3)cs2)cc1 | -1.3 | -0.3 | -1.1 | 2.1 | -0.9 | 0.4
CCOc1ccc(C(=O)Nc2nc3ccccc3[nH]2)cc1OCC | -2.1 | -2.8 | -2.9 | -3.1 | -2.0 | -4.7
CC1=CC(C)=Nc2ccccc2N1 | 2.1* | 3.0 | 5.6* | 0.8 | 6.3 | 10.8*
O=C(CC1CCCC1)Nc1nnc(C2CC2)s1 | -1.0 | -0.1 | -0.2 | 4.6* | -1.2 | 3.4
O=C(N/N=C/c1ccccc1Cl)c1ccc(F)cc1 | -1.6 | 1.8 | 2.6 | 1.9 | 1.9 | 12.6*
SMILES | ssDAF-12 act | DAX1 inh-1 | hcDAF12 agonist | DAX1 inh-2 | SMARCA2 act | hgDAF-12 ag
COc1cc(CN(C(=S)NCC(=O)N2CCCC2)C2CCCC2)cc(OC)c1OC | -1.7 | 1.3 | -1.1 | 0.1 | 0.5 | 6.0
CN(C)Cc1ccccc1CCc1ccccc1 | -0.4 | -0.5 | -1.0 | · | -1.6 | 3.1
CCc1nn(CC(=O)NCCCN2CCN(CC)CC2)c(=O)c2cc3occc3n12 | -1.1 | 0.7 | -0.8 | 0.9 | 2.2 | 1.2
COc1ccc(COc2ccc3c(C)cc(=O)oc3c2)cc1 | -0.8 | 1.0 | 0.4 | 3.6 | 2.5 | 11.5*
COc1ccc(S(=O)(=O)N(C)C[C@H]2Oc3ccc(NC(=O)c4ccncc4)cc3C(=O)N([C@H](C)CO)C[C@@H]2C)cc1 | 2.6* | 0.9 | -1.2 | -0.6 | 2.5 | -0.7
Cc1nc2ccc(NC(=O)Cc3c(F)cccc3Cl)cc2s1 | -0.7 | 1.6 | 1.0 | 3.4 | 2.6 | 10.8*
O=C(COC(=O)c1cccs1)Nc1nnc(-c2ccccc2)o1 | -0.4 | 0.1 | -0.6 | 1.8 | 4.3 | 3.2
COc1ccc(CSc2nnnn2-c2ccccc2)cc1 | -1.1 | -1.1 | -1.4 | 1.0 | 0.0 | -0.9
[O-][n+]1cccc2c(Br)cc(Br)c(O)c21 | -0.8 | 0.3 | 2.4 | 4.5* | -1.5 | 0.9
COCC(=O)Nc1nc2n(n1)C(c1ccc(OC)cc1)CC(c1ccc(OC)cc1)N2 (stereo not drawn) | -1.7 | 0.2 | -0.6 | -0.9 | -1.2 | 0.2
CN(C)S(=O)(=O)c1cccc(C(=O)N/N=C\c2ccccc2)c1 | -0.8 | 0.2 | 3.7 | · | -2.4 | 10.0
COc1cc(NC(=O)C2CCCN2S(=O)(=O)c2cccc3cccnc23)cc(OC)c1OC (stereo not drawn) | -1.1 | 0.0 | -0.8 | 4.6* | -1.7 | -0.2
COc1ccc2c(c1OC)C(=O)N1c3ccccc3C(=O)N(c3ccccc3)C21 (stereo not drawn) | -1.2 | -1.6 | -0.9 | -0.1 | 1.5 | -3.7
COC(=O)CCC(=O)OC1(C)C(=O)C=C2C=C(C3CC3)N(CCc3c[nH]c4ccccc34)C=C2C1=O (stereo not drawn) | -0.3 | -0.1 | 6.3* | 0.3 | 0.9 | 1.0
COc1ccc(N2CCN(C(=O)CSc3nnc(-c4cccnc4)n3-c3ccccc3)CC2)cc1 | -1.5 | -0.1 | -2.3 | -0.5 | 0.6 | -0.7
Cc1cccc2sc(N(CCCN(C)C)C(=O)COc3ccc(Cl)cc3)nc12 | -0.6 | 1.2 | 0.2 | 4.3* | -0.2 | 0.9
Cc1ccc(-c2noc(-c3ccccc3C(=O)N3CCCC3)n2)cc1 | -0.1 | 0.3 | 2.8 | 0.1 | 0.0 | 4.1
CN(C)c1cccc(NC(=O)C2Cc3c(-c4cccnc4)ccnc3O2)c1 (stereo not drawn) | -0.9 | 0.9 | 0.5 | · | -0.7 | 4.2
COc1ccccc1OCC(=O)Nc1ccncc1 | -0.5 | -0.2 | -1.0 | -0.5 | -0.8 | -2.0

Compound activity as filed in PubChem.
